Source: PubChem BioAssay
The entries come from a sample that favours hits as a whole.
L3MBTL1 block – inhibitors of human L3MBTL1; Potency, µM (highest dose often 57.1 µM), usual class: inhibitors; 0.66% of 230,000 active; AlphaScreen L3MBTL1–H3K9me1 peptide binding; Q9Y468; AID 485360; note: nearly all actives have a fitted effect of over 60% in size
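AlphaScreen proximity signal between nickel-chelate acceptor and streptavidin donor beads (final 10 ug/mL) reports binding of 50 nM L3MBTL1 to 75 nM biotin-H3 K9me1 peptide; complex incubated with compounds 30 min at room temperature; cefsulodin titration as control.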
TDP1 block – inhibitors of human tyrosyl-DNA phosphodiesterase TDP1; Q9NUW8; recombinant TDP1, AlphaScreen DNA substrate cleavage; Potency, µM (top dose mostly 130 µM), actives largely listed as inhibitors; 0.28% of 350,000 active; note: nearly all actives have a fitted effect of over 40% in size
Target sequence (Q9NUW8 whole entry, looked up): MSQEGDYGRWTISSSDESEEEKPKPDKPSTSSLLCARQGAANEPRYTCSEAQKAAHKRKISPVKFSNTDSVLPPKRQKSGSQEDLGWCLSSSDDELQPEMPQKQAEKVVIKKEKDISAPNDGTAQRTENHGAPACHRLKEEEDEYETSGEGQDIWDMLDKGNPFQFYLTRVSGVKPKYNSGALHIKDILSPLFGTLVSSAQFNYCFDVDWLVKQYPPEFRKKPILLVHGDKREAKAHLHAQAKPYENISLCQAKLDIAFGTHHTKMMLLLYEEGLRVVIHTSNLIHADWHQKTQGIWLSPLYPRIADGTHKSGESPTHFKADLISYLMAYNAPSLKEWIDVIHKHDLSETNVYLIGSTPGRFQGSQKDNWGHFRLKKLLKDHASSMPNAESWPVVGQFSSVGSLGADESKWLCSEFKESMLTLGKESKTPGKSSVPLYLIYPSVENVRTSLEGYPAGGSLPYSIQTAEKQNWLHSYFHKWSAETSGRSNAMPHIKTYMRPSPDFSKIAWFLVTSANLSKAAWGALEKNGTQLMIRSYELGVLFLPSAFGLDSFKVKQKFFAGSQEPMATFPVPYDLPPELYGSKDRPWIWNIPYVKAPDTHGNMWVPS
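Steps: enzyme plus compound, 15 min RT; add biotin/phosphotyrosine-FITC oligonucleotide (15 nM final), react 5 min; add donor/acceptor beads (10 ug/ml final), 10 min; read AlphaScreen. Tdp1 at 1 nM final.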
RECQ1 inh – inhibitors of human RECQ1 DNA helicase; RECQ1 DNA unwinding, red fluorescence kinetic read; Potency, µM (series often up to 57.3 µM), most hits filed as inhibitors; 0.54% of 240,000 active; AID 2549; note: nearly all actives have a fitted effect of over 30% in size
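50 nM RECQ1T1 preincubated 15 min with compound in Tris pH 8.0 buffer with MgCl2, DTT, Tween-20 and 2.5 ug/ml poly(dI-dC); started with 200 nM TAMRA/BHQ-2 forked duplex and 2 mM ATP. Unwinding read as fluorescence (525/598 nm), two reads 2 h apart.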
APE1 inh – inhibitors of human APE1 endonuclease; recombinant APE1, TAMRA/BHQ-2 abasic DNA cleavage fluorescence; Potency, µM (series often up to 65.8 µM), usual class: inhibitors; AID 2517; 0.35% of 350,000 active; note: nearly all actives have a fitted effect of over 55% in size
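Measures dequenching upon AP-site incision of a 5'-TAMRA/3'-BHQ-2 THF-containing duplex, 50 nM; human APE1 0.75 nM after 15 min room-temperature exposure to compound; kinetic three-point read at one-minute spacing.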
KDM4E inh – inhibitors of human JMJD2E histone demethylase; JMJD2E catalytic domain, FDH-coupled NADH fluorescence (FDH is formaldehyde dehydrogenase); Potency, µM (titrated, usually from 57.1 µM), most hits filed as inhibitors; 1.6% of 230,000 active; active = well fitted inhibition curve with a large enough effect, not every such curve was filed as active; inconclusive = small, poorly fitted or top-dose-only effect, or another doubt; inactive = no such curve, though single readings can be large or run the other way; note: nearly all actives have a fitted effect of over 50% in size
BLM helicase inh – blocks DNA unwinding by human BLM helicase | Potency, µM (series often up to 56.1 µM), most hits filed as inhibitors | recombinant BLM DNA unwinding, fluorescence dequenching | 0.2% of 350,000 active; note: nearly all actives have a fitted effect of over 35% in size
Large screens that a line does not name were inactive; ! = not active in a repeat. Unless noted, calls come from the whole dose curve; as a rule, active = well fitted curve in the direction sought with a large enough effect; inconclusive = small, poorly fitted or top-dose-only effect, or another doubt; inactive = no such curve, though single readings can be large; an effect the other way counts as inactive or inconclusive.

CN(C)S(=O)(=O)c1cccc(C(=O)NCC2(N3CCOCC3)CCCCC2)c1	none
CCc1ccc(OCC(=O)N/N=C\c2ccco2)c([N+](=O)[O-])c1	L3MBTL1 block 35.5µM, APE1 inh inconclusive
O=C(O)c1ccc2c(c1)C(=O)/C(=C\c1ccco1)C2=O	L3MBTL1 block 3.16µM, TDP1 block 7.08µM, RECQ1 inh inconclusive, APE1 inh 7.94µM
C/C1=C2N=C(/C=C3N=C(/C(C)=C4\[N-]C(C)(C5N=C1C(C)(CCC(=O)NCC(C)OP(=O)([O-])O[C@H]1C(O)C(n6cnc7cc(C)c(C)cc76)O[C@@H]1CO)C5CC(N)=O)C(C)(CC(N)=O)C4CCC(N)=O)C(C)(CC(N)=O)C\3CCC(N)=O)C(C)(C)C/2CCC(N)=O.[CH2-]C1OC(n2cnc3c(N)ncnc32)C(O)C1O.[Co] (some centres undefined)	KDM4E inh 14µM, BLM helicase inh inconclusive (no result: L3MBTL1 block, TDP1 block, APE1 inh)
C#C[C@]1(O)CC[C@H]2[C@H]3CCc4cc(O)ccc4[C@@H]3CC[C@@]21C	none (no result: L3MBTL1 block, KDM4E inh)
CCOC(=O)c1c(C)n(-c2ccc(C)cc2)c2ccc(OCC(O)CNCC3CCCO3)cc12 (centres undefined)	KDM4E inh 28µM (no result: L3MBTL1 block)
Cc1cc(C)c2nc(C)cc(N/N=C/c3ccc(O)cc3)c2c1	APE1 inh inconclusive, BLM helicase inh 31.6µM (no result: TDP1 block, RECQ1 inh, KDM4E inh)
O=C(COC(=O)CNC(=O)c1ccccc1)Nc1cc(C(F)(F)F)ccc1Cl	none (no result: L3MBTL1 block, RECQ1 inh, APE1 inh, KDM4E inh, BLM helicase inh)
Cn1c(C(=O)O)c(CC(=O)N2CCC(Cc3ccccc3)CC2)c2ccccc21	KDM4E inh 32µM
O=C(CSc1nc(-c2ccc(F)cc2)nc2c1Cc1ccccc1O2)Nc1ccc(F)cc1	none (no result: L3MBTL1 block, TDP1 block, RECQ1 inh, KDM4E inh, BLM helicase inh)
COc1ccccc1CNC(=O)c1c(O)c2cc(OC)c(OC)cc2[nH]c1=O	KDM4E inh 3.55µM
CCCCn1c(C)cc2c(c1=O)C1O[C@](c3ccc(OC)cc3)(Cc3cc(OC)c(OC)cc31)O2	APE1 inh 4.33µM (no result: L3MBTL1 block, TDP1 block, RECQ1 inh, KDM4E inh)
O=c1c(O)c(-c2ccc(O)cc2)oc2cc(O)ccc12	APE1 inh inconclusive, KDM4E inh inconclusive (no result: L3MBTL1 block)
COc1ccccc1C(=O)Nc1ncc2c(n1)CC(c1ccco1)CC2=O (centres undefined)	L3MBTL1 block inconclusive, RECQ1 inh inconclusive, APE1 inh 18µM (no result: TDP1 block)
CC1=CC(C)(C)Nc2cc(C)c(C)cc21	KDM4E inh 11µM
CC(C)(C)n1ncc2c(=O)n(Cc3c(F)ccc(Cl)c3Cl)cnc21	none (no result: L3MBTL1 block, TDP1 block, RECQ1 inh, KDM4E inh, BLM helicase inh)
O=C(N/N=C/c1ccccc1O)C1SCCCS1	KDM4E inh 28µM
CCOC(=O)c1ccc(NC(=S)N(CCCN2CCCC2)Cc2ccco2)cc1	L3MBTL1 block 35µM
CN(C)c1cccc2c1C(=O)c1ccccc1C2=O	L3MBTL1 block 25.1µM
COc1ccc(-c2nn(-c3ccccc3)cc2C(=O)Nc2cccc(C(=O)O)c2)cc1[N+](=O)[O-]	TDP1 block 22µM, APE1 inh inconclusive (no result: RECQ1 inh, KDM4E inh)
c1ccc(-c2nc(-c3ccccn3)nc(-c3ccccn3)n2)nc1	KDM4E inh inconclusive (no result: L3MBTL1 block)
O=C(Cn1cc(CNCc2ccccc2)nn1)Nc1cc(C(F)(F)F)ccc1Cl	none (no result: L3MBTL1 block, RECQ1 inh, APE1 inh, KDM4E inh, BLM helicase inh)
Cc1ccccc1OCC(=O)N/N=C/c1cccc2cccnc12	none (no result: L3MBTL1 block, RECQ1 inh, KDM4E inh)
Cc1cc(C2CCCCC2)n(O)c(=O)c1	KDM4E inh 10µM
C=CCCCCCCCCCBr	none (no result: L3MBTL1 block, KDM4E inh)
O=C1/C(=C/c2cccc([N+](=O)[O-])c2)Oc2cc(O)ccc21	none (no result: L3MBTL1 block, TDP1 block, RECQ1 inh, KDM4E inh)
COc1cc(/C=C2/C(C)=C(C#N)c3nc(N)c(C#N)c(C)c32)ccc1OCC(=O)O	L3MBTL1 block inconclusive, RECQ1 inh inconclusive, APE1 inh inconclusive, KDM4E inh inconclusive
CC(O)C1CCC2C3CCC4CC(O)CCC4(C)C3CCC12C (centres undefined)	none (no result: L3MBTL1 block, RECQ1 inh, APE1 inh, KDM4E inh)
COc1ccc(C(=O)COC(=O)c2ccc(Cl)nc2)c(OC)c1	L3MBTL1 block inconclusive, TDP1 block 50µM (no result: RECQ1 inh, KDM4E inh, BLM helicase inh)
Cc1nn(-c2ccccc2)c2nc(C(F)F)cc(C(F)F)c12	TDP1 block 56.2µM (no result: RECQ1 inh, KDM4E inh, BLM helicase inh)
O=C(CSc1nc2ncc(Cl)cc2[nH]1)c1ccc2c(c1)OCO2	RECQ1 inh inconclusive (no result: L3MBTL1 block)
O=c1c(O)c(-c2cc(O)c(O)c(O)c2)oc2cc(O)ccc12	RECQ1 inh 4.5µM, APE1 inh 0.28µM (no result: L3MBTL1 block, TDP1 block, KDM4E inh)
Cc1ccc(NC2Sc3ccccc3NC2=O)cc1 (centres undefined)	KDM4E inh 22µM
